Screening results (PubChem)
The list is not random: actives were taken first. Their share in the collection is about 3.7%.
tim23-1 inh: tim23-1 yeast growth inhibition; hit rate 1.3% among 330,000; AID 463212; inhibition, % at 20 µM; S. cerevisiae tim23-1 growth, BacTiter-Glo luminescence, 24 h;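 active = growth inhibition of the mutant yeast at or above 50%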;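 note: temperature-sensitive mutant grown at 25 °C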
NLRP3 yeast inh: blocks the NALP3 inflammasome reconstituted in yeast; Yeast reconstituted NLRP3/ASC/caspase-1, beta-gal luminescence, 24 h; hit rate 0.39% among 330,000; inhibition, % at 10 µM;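 active = inhibition of 50% or more; inactive = inhibition below 50%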
TIM10 inh: growth inhibitors of TIM10 yeast strain; S. cerevisiae TIM10 strain growth, BacTiter-Glo luminescence, 24 h; inhibition, % at 10 µM; hit rate 1.4% among 330,000;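 active = inhibition of 40% or more at the single tested concentration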;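 note: wild-type TIM10 isogenic control strain grown at permissive 25 °C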
tim10-1 inh: tim10-1 yeast growth inhibition; S. cerevisiae tim10-1 ts strain growth, BacTiter-Glo, 24 h; inhibition, % at 20 µM; hit rate 2.2% among 330,000;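 active = inhibition of at least 40%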;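 note: mutant grown at 25 °C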
PfHsp90 set2: growth inhibition of yeast expressing Plasmodium Hsp90 | inhibition, % at 9.4 µM | hit rate 0.32% among 310,000 | S. cerevisiae expressing PfHsp90, BacTiter-Glo ATP, 48 h; yeast lacking PDR1 and PDR3 efflux regulators | AID 504621;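 active = every replicate shows inhibition above about 80%, whatever the replicate mean, limit read from the data; inconclusive = mean inhibition reaches the set limit but some replicate falls short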
NALP3 confirm: confirmation of NALP3 inhibitors in yeast; shares compounds with NLRP3 yeast inh; yeast expressing human NALP3, luminescence; inhibition, % at 10 µM; hit rate 81% among 1,300; AID 435006; in the data active = inhibition above about 48%
Casp1 ASC ctr: counter-screen for NALP3 inhibitors: yeast caspase-1-ASC | shares compounds with NLRP3 yeast inh | yeast expressing Caspase-1-ASC, luminescence counter screen | inhibition, % at 10 µM | hit rate 66% among 1,000 | AID 488784
NALP3 yeast rt: confirmation retest of NALP3 inhibitors in yeast; hit rate 53% among 1,000; AID 488794; shares compounds with NLRP3 yeast inh; yeast expressing human NALP3, luminescence read-out; inhibition, % at 10 µM
Each line names hits and unclear results; the compound was inactive in the other large screens (follow-up assays come after a bar, where shown). Cut-off read from the data, not from the text of the source, unless noted: active = inhibition above about 50%; inactive = the rest.

O=C(NC1CC1(c1ccccc1)c1ccccc1)c1ccccc1 (stereo not given)	none (no result: tim23-1 inh, NLRP3 yeast inh, TIM10 inh, tim10-1 inh)
CC(=O)Nc1ccc(NC(=O)C(C)OC(=O)C2(c3ccccc3F)CCCC2)cc1 (stereo not given)	none
CN(C(=O)c1cccc(NC(=O)Cc2ccc(NC(=O)C3CCCN(C(=O)C4CCC4)C3)cc2)c1)C1CCCCC1 (stereo not given)	none (no result: tim23-1 inh, NLRP3 yeast inh, TIM10 inh, tim10-1 inh)
O=C1/C(=C/c2ccccn2)SC(=S)N1c1ccc(O)cc1	NLRP3 yeast inh 70 | NALP3 confirm 75 | Casp1 ASC ctr 56 | NALP3 yeast rt inactive
CCc1ccc(NC(=O)C2=CC(c3cccs3)=NS(=O)(=O)N2C)cc1	none
O=S(=O)(/C=C/C=C/S(=O)(=O)c1ccccc1)c1ccccc1	none (no result: tim23-1 inh, NLRP3 yeast inh, TIM10 inh, tim10-1 inh)
CC(CC(=O)Nc1nnc(CC(C)(C)C)s1)c1ccccc1 (stereo not given)	none
Cc1ccc(C)c(NC(=O)c2ccc(S(=O)(=O)C(F)F)cc2)c1	NLRP3 yeast inh 53 | NALP3 confirm 65 | Casp1 ASC ctr inactive | NALP3 yeast rt inactive
CCc1ccc(OCC(=O)NCc2ccco2)c(Br)c1	NLRP3 yeast inh 51 | NALP3 confirm inactive | Casp1 ASC ctr inactive | NALP3 yeast rt inactive
CCC(=O)N1CCN(CCN=CC2=C(O)CC(c3cccs3)CC2=O)CC1 (stereo not given)	NLRP3 yeast inh 56 (no result: PfHsp90 set2) | NALP3 confirm 56 | Casp1 ASC ctr inactive | NALP3 yeast rt inactive
COc1cccc(OCC(=O)Nc2c3c(nn2-c2ccc(F)cc2)CS(=O)(=O)C3)c1	none
CC(Cc1ccccc1)(NC(=O)CN)c1ccccc1 (stereo not given)	NLRP3 yeast inh 91 (no result: PfHsp90 set2) | NALP3 confirm 96 | Casp1 ASC ctr 94 | NALP3 yeast rt 93
CCc1noc(C)c1C(=O)Nc1nc2c(F)cc(F)cc2s1	NLRP3 yeast inh 72 | NALP3 confirm 76 | Casp1 ASC ctr 79 | NALP3 yeast rt 67
COc1ccc(/C=C/C(=O)OCn2c(SC)nnc(C)c2=O)cc1OC	none
C=CCOc1nc2c(c(=O)n(Cc3ccc(Cl)cc3)c(=O)n2C)n1C	NLRP3 yeast inh 55 | NALP3 confirm inactive | Casp1 ASC ctr inactive | NALP3 yeast rt inactive
COc1ccc(/C=N/NC(=O)c2cnccn2)c(OC)c1OC	none
CC1(C)[C@@H](O)CC[C@]2(C)C3C(O)C=C4[C@H]5C[C@@](C)(CO)CC[C@]5(C)CC[C@]4(C)[C@]3(C)CC[C@@H]12 (stereo not given in full)	NLRP3 yeast inh 62 | NALP3 confirm 70 | Casp1 ASC ctr 64 | NALP3 yeast rt 50
CCOC(=O)/C=C/C(=O)OCC(=O)Nc1c(Cl)cccc1Cl	none
COc1ccc(CN2CCSc3sccc3C2=O)cc1	NLRP3 yeast inh 61 | NALP3 confirm 71 | Casp1 ASC ctr 69 | NALP3 yeast rt 65
CCOC(=O)c1ccc2c(c1)nc(COc1ccc(OC)cc1)n2CC	NLRP3 yeast inh 61 | NALP3 confirm 61 | Casp1 ASC ctr inactive | NALP3 yeast rt inactive
CCCCn1c(SCC(=O)NCc2ccc3c(c2)OCO3)nnc1C(CC)N(C)C (stereo not given)	none
CC(C)OCCCn1c(SCC(=O)Nc2ccccc2C(F)(F)F)nc2nccnc2c1=O	none
C[C@]12CC[C@H](O)CC1=CCC1C2CC[C@@]2(C)C1CCC21OCCO1 (stereo not given in full)	NLRP3 yeast inh 57 | NALP3 confirm 63
COc1ccc(C2(C)CC(C)(C)Nc3ccccc32)cc1 (stereo not given)	NLRP3 yeast inh 55 | NALP3 confirm 51 | Casp1 ASC ctr inactive | NALP3 yeast rt inactive
O=S(=O)(c1c(Cl)sc(Cl)c1Br)N1CCCC1	NLRP3 yeast inh 64 | NALP3 confirm 64 | Casp1 ASC ctr 62 | NALP3 yeast rt 67
COc1ccc(C)cc1-n1nnnc1SCC1CCCCO1 (stereo not given)	NLRP3 yeast inh 53 | NALP3 confirm inactive
COc1cccc(CN(C)C(=O)CCN=C2NS(=O)(=O)c3ccccc32)c1OC	none (no result: PfHsp90 set2)
COc1ccccc1NC(=O)Nc1cccc(C)n1	NLRP3 yeast inh 66 | NALP3 confirm 74 | Casp1 ASC ctr 55 | NALP3 yeast rt 60
O=C(NCCN1CCOCC1)c1ccc(/C=C2\Sc3ccccc3N(Cc3ccccc3F)C2=O)cc1	none
CCc1noc(C)c1C(=O)Nc1nc2c(C)cccc2s1	NLRP3 yeast inh 59 | NALP3 confirm 74 | Casp1 ASC ctr 69 | NALP3 yeast rt 55
COc1cc(OC)c(C(=O)OCC(=O)Nc2ccc(S(=O)(=O)N3CCOCC3)cc2)cc1OC	none
Cc1ccc(OC(=O)c2ccc(C)c(C)c2)cn1	NLRP3 yeast inh 54 | NALP3 confirm 54 | Casp1 ASC ctr 75 | NALP3 yeast rt inactive
O=C(NNC(=O)c1ccccc1F)c1ccc(-c2ccc(Cl)cc2)o1	NLRP3 yeast inh 54 | NALP3 confirm 59 | Casp1 ASC ctr inactive | NALP3 yeast rt inactive
CN(CCOc1ccccc1)c1ccc(S(=O)(=O)N2CCCCC2)cn1	NLRP3 yeast inh 55 (no result: PfHsp90 set2) | NALP3 confirm 60 | Casp1 ASC ctr inactive | NALP3 yeast rt 52
Cc1ccc(OCC(=O)NCCNC(=O)c2cccnc2)cc1C	none
CN1c2ccccc2Sc2cc(N)ccc21	NLRP3 yeast inh 64 | NALP3 confirm inactive | Casp1 ASC ctr 74 | NALP3 yeast rt 61
O=C1C2N=NN(CC(=O)N3N=C(c4ccccc4)CC3c3ccc([N+](=O)[O-])cc3)C2C(=O)N1c1ccccc1 (stereo not given)	NLRP3 yeast inh 55 (no result: PfHsp90 set2) | NALP3 confirm 71
Brc1nnc2n1-c1ccccc1Sc1ccccc1-2	none
O=C(/C=C\c1ccccc1)Oc1cccc2cccnc12	NLRP3 yeast inh 53 | NALP3 confirm inactive | Casp1 ASC ctr inactive | NALP3 yeast rt inactive
CC(C)(C)OC(=O)C[C@@H]1C/C=C\C[C@H](CC(=O)NCCO)C(=O)N2CCC[C@@H]2COC1=O	none
c1ccc(-c2n[nH]c3ccccc23)cc1	NLRP3 yeast inh 65 | NALP3 confirm 85 | Casp1 ASC ctr 70 | NALP3 yeast rt 63
O=C1c2ccsc2SCCN1Cc1ccc(Cl)cc1Cl	NLRP3 yeast inh 65 (no result: PfHsp90 set2) | NALP3 confirm 65 | Casp1 ASC ctr 77 | NALP3 yeast rt 66
O=C(Nc1ccc([N+](=O)[O-])cc1Cl)c1cc(Cl)ccc1O	NLRP3 yeast inh 96 | NALP3 confirm 99 | Casp1 ASC ctr 100 | NALP3 yeast rt 97
COc1cc(C)c2c(c1OC)C(=O)CC2	none (no result: tim23-1 inh, NLRP3 yeast inh, TIM10 inh, tim10-1 inh)
Cc1cc(C)n(C(=O)/C(C#N)=N\Nc2ccccc2[N+](=O)[O-])n1	none
O=C(CSC(=S)N1CCCCC1)c1ccccc1	NLRP3 yeast inh 60 | NALP3 confirm 73 | Casp1 ASC ctr 70 | NALP3 yeast rt 56
CCC1CCCCN1C(=O)CCn1c(=O)oc2ccccc21 (stereo not given)	none
CCc1noc(C)c1C(=O)Nc1nc(-c2cccs2)cs1	NLRP3 yeast inh 56 | NALP3 confirm 71 | Casp1 ASC ctr 62 | NALP3 yeast rt 60
CCCn1nnc(NC(=O)c2cccc(Cl)c2)n1	none
